Ub-GFP proteasome = inhibits proteasome, raising ubiquitin-GFP reporter fluorescence. Ubiquitin-GFP reporter cells, proteasome inhibition, GFP fluorescence; response scale: untreated = 0%, 10 µM MG-132 = 100%. Potency, µM (titrated, usually from 45.9 µM), usual class: activators. 67,000 tested, under 10 active; active means well fitted activation curve with a large enough effect, not every such curve was filed as active; inconclusive means small, poorly fitted or top-dose-only effect, or another doubt; inactive means no such curve, though single readings can be large or run the other way
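U2OS cells expressing ubiquitin(G76V)-GFP, seeded overnight in 0.5% FBS medium, then treated 4 hr at 37 C across 46 uM to 2.9 nM. GFP-positive cells counted by laser cytometry (488 ex/515 em); %activity scaled between basal and 10 uM MG-132.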
DNA Pol III inh = DNA polymerase III holoenzyme inhibition | reconstituted DNA polymerase III holoenzyme replication, biochemical | Potency, µM (titrated, usually from 57.1 µM) | 71,000 compounds, 0.25% hits | AID 603
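Reconstituted *E. coli* holoenzyme (0.35 nM Pol III, 1 nM beta, 154 nM SSB, 2 nM primase) was preincubated with compound for 15 min at RT. Synthesis on 1.4 nM ssM13Gori ran 35 min, then was stopped with PicoGreen/EDTA and read as dsDNA fluorescence.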
HBB splice mod = modulators of hemoglobin beta chain splicing | HBB splicing reporter cell assay, activation; EGFP reporter with mutant IVS2-654 intron; response scale: normalised to 500 nM splice-correcting PNA | Potency, µM (top dose mostly 46.1 µM), most hits filed as activators | 65,000 compounds, 0.06% hits | AID 925
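Compounds were applied for 2 days to HeLa EGFP-654 cells, 500/well in Optimem with 2% FCS. The reporter's EGFP is disrupted by mis-splicing of beta-globin intron IVS2-654. Readout: summed well GFP fluorescence from 488 nm laser scanning; reference was 500 nM antisense […] 654 PNA.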
GFP derepression = epigenetic GFP locus derepression in mouse cells; 68,000 compounds, 0.09% hits; AID 597; Potency, µM (highest dose often 46.1 µM); mouse C127i GFP locus derepression, cytometry, 30 h
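Locus derepression in mouse mammary C127i cells whose integrated CMV-GFP reporter is normally silent; GFP expression after 30 h compound treatment was quantified by counting fluorescent cells.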
ALOX15 inhib = blocks human 15-lipoxygenase activity; P16050; purified 15hLO-1, xylenol orange hydroperoxide absorbance; Potency, µM (doses to about 57.1 µM), most hits filed as inhibitors; 74,000 compounds, 1.4% hits; AID 887; further: nearly all actives have a fitted effect of over 55% in size
Target sequence (P16050 whole entry, looked up): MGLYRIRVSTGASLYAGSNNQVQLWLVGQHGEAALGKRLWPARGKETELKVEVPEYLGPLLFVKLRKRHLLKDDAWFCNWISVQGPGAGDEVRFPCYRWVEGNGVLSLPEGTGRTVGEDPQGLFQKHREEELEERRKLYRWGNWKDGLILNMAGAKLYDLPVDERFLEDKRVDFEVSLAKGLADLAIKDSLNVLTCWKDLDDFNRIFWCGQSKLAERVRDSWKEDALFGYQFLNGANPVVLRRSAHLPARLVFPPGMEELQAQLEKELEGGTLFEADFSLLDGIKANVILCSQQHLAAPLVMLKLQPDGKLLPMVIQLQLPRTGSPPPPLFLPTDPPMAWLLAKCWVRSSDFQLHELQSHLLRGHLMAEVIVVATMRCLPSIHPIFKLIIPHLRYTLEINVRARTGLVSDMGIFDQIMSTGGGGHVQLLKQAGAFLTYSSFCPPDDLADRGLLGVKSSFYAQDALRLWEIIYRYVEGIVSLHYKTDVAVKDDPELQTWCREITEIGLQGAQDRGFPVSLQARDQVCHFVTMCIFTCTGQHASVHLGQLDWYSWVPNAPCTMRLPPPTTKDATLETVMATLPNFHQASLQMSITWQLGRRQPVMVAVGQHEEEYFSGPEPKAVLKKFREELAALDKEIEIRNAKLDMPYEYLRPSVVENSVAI
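Quantitative HTS in 25 mM Hepes pH 7.5 containing 0.01% Triton X-100: human 15hLO-1 at 40 nM, arachidonic acid at 50 uM, 6 min turnover. Product quantified via ferrous oxidation/xylenol orange, 573:405 nm absorbance ratio.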
Tau fil binding = binders of human tau filaments; P10636; 71,000 compounds, 2% hits; recombinant tau filaments, thioflavin S fluorescence, 15 h; filaments grown with octadecylsulfate alongside compound; Potency, µM (doses to about 57.1 µM);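 further: actives lower thioflavin S fluorescence by blocking filaments or displacing dye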
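ThS-based fibril read: tau 1 uM final, inducer ODS 30 uM final, 37 C for 15 h, ex 450/em 510 nm.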
Numbers stand for hits; i = inactive; ? = inconclusive; nt = not tested or not shown; [ ] = dose if it differs, or a comment. Sampled rows, rich in hits. Any-hit rate of the full collection: about 3.2%. Unless noted, the call rests on the fitted dose curve; in most records, active means well fitted curve in the direction sought with a large enough effect; inconclusive means small, poorly fitted or top-dose-only effect, or another doubt; inactive means no such curve, though single readings can be large; an effect the other way counts as inactive or inconclusive.

SMILES	Ub-GFP proteasome	DNA Pol III inh	HBB splice mod	GFP derepression	ALOX15 inhib	Tau fil binding
COc1ccc(-n2c(=O)c(-c3ccccc3)nc3cnc(N4CCNCC4)nc32)cc1	i	i	i	i[9.22 µM]	i	?
CC(C)(C)c1ccccc1NC(=O)c1cccnc1	i	31.6µM	i	i	i	i
O=C(Nc1ccc(N2CCCC2)cc1)c1ccc(Br)o1	i[9.17 µM]	i[11.4 µM]	i[0.0738 µM]	i	?	3.2µM
CCCCCCCCCCCCCCC/C=C\[C@H](O)[C@@H](NC(=O)CCCCCCCCCCCCC)OC (tested in a mixture with another compound)	i	i	i	i	i	i
CCOC(=O)c1c(C)n(OCc2ccccc2)c2ccc3c(no[n+]3[O-])c12	i	i	i	i	i	i
O=C(O)Cc1[nH]cnc1C(=O)O	i[9.17 µM]	i[11.4 µM]	i[9.22 µM]	i[9.22 µM]	i[11.4 µM]	i[11.4 µM]
COc1ccc2[nH]cc(CCNc3ccnc(-c4ccccc4C)n3)c2c1	i	i	i	i[9.22 µM]	?	15.8µM
CCN1C=C(Cc2cccs2)C2=C(C1)C(c1cccs1)C(C#N)=C(N)O2 (stereo unspecified)	i	i	i	i	10µM	3.98µM
O=C(CSc1ccccn1)Nc1ccc(Br)cn1	i	i	i	i	i	i
O=C(NCCN1CCCCC1)c1ccc(-n2c(=O)c(=O)[nH]c3ccccc32)cc1	nt	nt	nt	nt	i	nt
COC(=O)c1ccccc1NC(=O)c1ccc2c(c1)C(=O)N(Cc1ccco1)C2=O	i	i	i	i	i	i
O=C1c2ccccc2C(O)(O)[C@@]1(O)[C@]1(O)C(=O)c2ccccc2C1(O)O	i[9.17 µM]	i[11.4 µM]	i[9.22 µM]	i[9.22 µM]	i[11.4 µM]	i[11.4 µM]
CC#C[C@@]1(O)CC[C@@H]2[C@@H]3CCC4=CC(=O)CCC4=C3[C@@H](c3ccc(N(C)C)cc3)C[C@]21C	i	i	i	i	nt	32µM
CCN(CC)c1ccc(NC(=O)c2cnc3ccccn3c2=O)c(C)c1	nt	nt	nt	nt	i	nt
COc1ccc2[nH]c(=O)c(CN(Cc3nnnn3Cc3ccccc3)CC3CCCO3)cc2c1 (stereo unspecified)	i	i	nt	i	?	i
C=CCn1c(N)c(C(=O)NCCC2=CCCCC2)sc1=S	i	i	i	i	25.1µM	i
O=C(N[C@@]1(C(=O)O)C[C@@H]1c1ccccc1)c1ccccc1	i[9.17 µM]	i[11.4 µM]	i[9.22 µM]	i[9.22 µM]	i[11.4 µM]	i[11.4 µM]
Cc1ccc(-c2[nH]nc3c2C(c2ccoc2)C(C#N)=C(N)O3)cc1C (stereo unspecified)	i	i	i	i	25.1µM	i
Cn1cccc1Cc1nnc(SCC(=O)Nc2nc3ccccc3s2)n1CCc1ccccc1	i	i	i	i	i	i
Cc1ccccc1Cn1nc(C)c(NC(=O)c2cc3nc(-c4ccco4)cc(C(F)(F)F)n3n2)c1C	i	i	nt	i	?	7.94µM
Cc1ccc(NC(=O)CN2CC(C)SC2=NC2CCCCC2)cc1 (stereo unspecified)	i	i	i	i	i	13µM
CCCCCCCC/C=C\CCCCCCCC(=O)N(CCO)CCO	nt	i	i	nt	1.3µM	i
C=C(CO)C1Cc2c(ccc3c2OC2COc4cc(OC)c(OC)cc4C2C3=O)O1 (stereo unspecified)	nt	nt	nt	nt	i	nt
COc1cccc(-c2nccc(NCCc3c[nH]c4ccc(OC)cc34)n2)c1	i	i	i	i[9.22 µM]	i	25.1µM
COc1cc(Sc2ccc(C)cc2)c(OC)cc1N	i	i	i	i	?	25µM
SMILES	Ub-GFP proteasome	DNA Pol III inh	HBB splice mod	GFP derepression	ALOX15 inhib	Tau fil binding
Oc1c(-c2cc(-c3ccco3)[nH]n2)ccc2ccccc12	i	i	i	i	i	15.8µM
CCSc1nnc(-c2ccccc2N)c(=O)[nH]1	i	i	i	i	i	i
CN1C=CC=C/C1=C1\SC(=S)N(C2CCCCC2)C1=O	i[9.17 µM]	i[11.4 µM]	i[0.0738 µM]	i	i[11.4 µM]	3.98µM
O=C(O)c1cc(C(=O)O)nc(C(=O)O)c1	i[9.17 µM]	i[11.4 µM]	i[9.22 µM]	i[9.22 µM]	i[11.4 µM]	i[11.4 µM]
O=C(c1ccc(F)cc1)c1cn[nH]c1-c1ccccc1O	i	i	i	i	i	i
c1cn2c(NC3CCCC3)c(-c3ccc(N4CCOCC4)cc3)nc2cn1	i	i	i	nt	i	i
O=c1nc(-c2ccccc2)cc(-c2ccccc2)[nH]1	i[9.17 µM]	i[11.4 µM]	i[0.0738 µM]	i	i[11.4 µM]	i[11.4 µM]
CCOc1ccc(Nc2cc(C)nc(-n3nc(C)cc3C)n2)cc1	i	i	i[0.369 µM]	15.8µM	i	i
CCN(CC)c1ccc(NC(=O)c2ccc(Br)o2)cc1	i[9.17 µM]	i[11.4 µM]	i[0.0738 µM]	i	i[11.4 µM]	3.2µM
